Assay outcomes deposited in PubChem BioAssay by National Center for Advancing Translational Sciences (NCATS).
Rows were chosen to be rich in hits. Some 7.3% of all compounds tested hit in one or more screens of this group.
SMN2 splice up: increases expression of the SMN2 splice variant. Potency, µM (series often up to 46.1 µM), inactives show at the top dose activity change, positive = activation, actives largely listed as activators. HEK293 SMN2-luciferase splicing reporter, luminescence, 30-36 h. AID 1458. 210,000 compounds, 2.8% hits; also: % of control where 0% means no effect; nearly all actives have a fitted effect of over 55% in size
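HEK293 cells carry an SMN2 minigene-luciferase reporter in which exon 7 inclusion puts luciferase in frame. Cells were seeded at 2000 cells/well, attached for 10-12 hours, then exposed to compounds for 30-36 hours at 37C before ONE-Glo luminescence.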
NPC1 prom act: activates the NPC1 promoter; Huh7 NPC1 promoter luciferase reporter, 24 h; AID 485313; Potency, µM (top dose mostly 9.22 µM), inactives show at the top dose activation, actives largely listed as activators; 320,000 compounds, 2.4% hits; also: % of control where 0% means no effect; nearly all actives have a fitted effect of over 60% in size
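NPC1 promoter–luciferase Huh7 cells; 24 h compound; luminescence.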
Rab9 prom act: activators of Rab9 promoter; Huh7 Rab9 promoter-luciferase reporter, luminescence, 24 h; Potency, µM (titrated, usually from 9.22 µM), without a hit: at the top dose activation, negative = inhibition, actives largely listed as activators; 320,000 compounds, 2.8% hits; also: % of control where 0% means no effect; nearly all actives have a fitted effect of over 60% in size
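Promoter activation is measured as luciferase luminescence in Huh7 cells stably transfected with a Rab9 promoter–luciferase construct, following 24 h compound exposure at 37 °C and 10 min reagent incubation at ambient temperature.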
FLuc counter: counter-screen for miR-21 project: firefly luciferase inhibitors or activators | P08659 | purified FLuc, Km substrates, luminescence inhibition | Potency, µM (top dose mostly 57.5 µM), for inactives: top-dose activity change, negative = inhibition, hits mostly inhibitors | 360,000 compounds, 6.9% hits | AID 588342;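 also: plate controls were vehicle for no effect and reference inhibitor for full effect; nearly all actives have a fitted effect of over 55% in size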
Target sequence (P08659 whole entry, looked up): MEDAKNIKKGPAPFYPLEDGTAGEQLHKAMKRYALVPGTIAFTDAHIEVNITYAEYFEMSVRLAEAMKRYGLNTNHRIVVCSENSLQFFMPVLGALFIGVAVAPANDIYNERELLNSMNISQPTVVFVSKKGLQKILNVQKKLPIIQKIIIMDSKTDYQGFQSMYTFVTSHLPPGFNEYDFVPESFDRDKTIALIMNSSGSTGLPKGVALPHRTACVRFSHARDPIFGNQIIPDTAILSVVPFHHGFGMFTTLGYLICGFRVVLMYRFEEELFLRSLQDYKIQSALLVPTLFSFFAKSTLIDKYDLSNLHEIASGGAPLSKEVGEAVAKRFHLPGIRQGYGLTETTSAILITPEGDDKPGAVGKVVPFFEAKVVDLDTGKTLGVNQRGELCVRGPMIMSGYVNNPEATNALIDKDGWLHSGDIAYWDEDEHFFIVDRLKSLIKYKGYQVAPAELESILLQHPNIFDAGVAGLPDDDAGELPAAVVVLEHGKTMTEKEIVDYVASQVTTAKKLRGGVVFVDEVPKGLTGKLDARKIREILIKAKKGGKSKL
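Biochemical qHTS of compounds, final roughly 60 µM downward over six points, against 10 nM purified firefly luciferase using Km concentrations of substrates (10 uM D-luciferin, 10 uM ATP) in Tris acetate pH 7.5 buffer; luminescence output.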
Luc counter: blocks Kinase-Glo luciferase, a counter-screen artifact | Q27757 | Kinase-Glo luciferase, ATP luminescence, 8 min | Potency, µM (series often up to 38.3 µM), for inactives: top-dose activity change, negative = inhibition, most hits filed as inhibitors | 200,000 compounds, 0.28% hits | AID 1379; also: % is scaled to controls: 0 for no effect and ±100 for the full control effect; nearly all actives have a fitted effect of over 60% in size
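Substrate mix (final 50 mM imidazole pH 7.2, 50 mM KCl, 7 mM MgCl2, 10 uM ATP, 0.01% Tween 20, 0.05% BSA) plus pin-tool compound, then Kinase-Glo detection mix; 8 min ambient, luminescence read.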
An asterisk follows results filed as active; ? = inconclusive; nt = not tested or not shown; [ ] = dose if it differs, or a comment. Calls follow the shape of the dose curve; as a rule, active = well fitted curve in the direction sought with a large enough effect; inconclusive = small, poorly fitted or top-dose-only effect, or another doubt; inactive = no such curve, though single readings can be large; an effect the other way counts as inactive or inconclusive. Potency is read from the fitted curve at half-maximal effect.

SMILES	SMN2 splice up	NPC1 prom act	Rab9 prom act	FLuc counter	Luc counter
COc1ccc(-c2cc(C(=O)NC3CC3)c3ccccc3n2)cc1	nt	-4%	-1%	21µM*	nt
O=C(OCc1cnc(Cl)s1)c1cccc(Cl)c1	nt	-2%	8%	-1%	-4%
O=C(O)c1cc2ccccc2c(S(=O)(=O)O)c1O	-10%[9.22 µM]	nt	nt	nt	-1%[7.66 µM]
CCOc1cc(-c2nc(-c3ccc(-c4ccccc4)nc3OCC)no2)cc(OCC)c1OCC	5%	nt	nt	-6%	nt
CCCCN1CCc2c([nH]c3ccc(C)cc23)C1=O	?	2.8µM*	3.5µM*	2.4µM*	-3%
CC(C)C1C(=O)Nc2ccc(S(=O)(=O)NCCc3ccc(Cl)cc3)cc21 (centres undefined)	nt	nt	nt	-3%	nt
Cc1nc(Nc2ccccc2Cl)sc1C(=O)Nc1ccccc1	21%	16%	-1%	19µM*	0%
COc1ccc(C(=O)Nc2cc3c4c(c2)C(C)C(=O)N4CCC3)cc1OC (centres undefined)	nt	-4%	2%	2%	nt
O=C(/C=C/c1c[nH]c2ccccc12)c1ccccc1	10µM*	3.2µM*	3.5µM*	5.4µM*	-1%
CSc1ncc(C(=O)Nc2ccc(C)c(Cl)c2)c(-c2ccccc2)n1	nt	nt	nt	-13%	nt
CCC(NC(=O)c1ccccc1NC(=O)c1ccc(OC)cc1)C(=O)N1CCCC1 (centres undefined)	?	21%	24%	17µM*	-1%
O=c1/c(=C\c2cc([N+](=O)[O-])cc([N+](=O)[O-])c2O)sc2nc3ccccc3n12	-3%	-3%	11%	9.5µM*	-1%
COc1ccccc1C(=O)Nc1nc2cc3c(cc2s1)OCCO3	nt	?	0.71µM*	0.67µM*	nt
COc1cc(Nc2nc(SCc3ccccc3Cl)nc3ccccc23)cc(OC)c1	nt	nt	nt	-6%	nt
CCN(Cc1ccccc1)S(=O)(=O)c1ccc(F)c(C(=O)Nc2ccc(C(C)C)cc2)c1	nt	nt	nt	-13%	nt
Cc1cc(NC(=O)c2cccs2)ncc1NC(=O)C(C)C	nt	1.8µM*	2.2µM*	15µM*	nt
CCN(CC)S(=O)(=O)c1ccc2c(c1)c(=O)c(C(=O)N1CCN(c3cc(C)ccc3C)CC1)cn2C	-15%	nt	nt	-3%	nt
CC1=C(C(=O)NCc2ccccc2Cl)C2(CCCCCC2)OC1=O	nt	nt	nt	0%	nt
Cc1cccc(C(=O)Oc2ccc3ccc(O)cc3c2)c1	nt	8%	0%	24µM*	nt
COC(=O)Nc1nnc(-c2ccccc2Cl)s1	?	?	30%	11µM*	1%
CCn1cc(C(=O)NCc2ccc(C)cc2)c(=O)c2cc(S(=O)(=O)N(C)C3CCCCC3)ccc21	-24%	nt	nt	0%	nt
Cc1ccc(C(=O)COC(=O)c2ccc(O)cc2)cc1	nt	?	3.2µM*	11µM*	-4%
CCOc1cccc2cc(C(=O)Nc3nccs3)c(=O)oc12	-3%	2%	-1%	2.4µM*	-6%
Oc1c(C=Nc2cccnc2)sc2ccccc12	24%	5%	5%	1.9µM*	?
COc1ccc(-c2nc3ccccc3o2)cc1NC(=O)COc1cc(C)cc(C)c1	nt	nt	nt	-6%	nt
SMILES	SMN2 splice up	NPC1 prom act	Rab9 prom act	FLuc counter	Luc counter
CN(C(=O)c1ccc2c(Cl)c3c(nc2c1)CCC3)c1ccccc1F	-5%	nt	nt	?	nt
Cc1cccc(N2CCN(C(=O)Cn3c(=O)c4cccn4c4ccc(F)cc43)CC2)c1C	nt	nt	nt	-1%	nt
CC(C)(C)OC(=O)n1cc(/C=N/NC(=O)c2ccco2)c2ccccc21	nt	22%	17%	9.5µM*	nt
Nc1[nH]ncc1N=Nc1ccc(Cl)cc1	11%	29%	?	13µM*	1%
CC1=N/C(=C/c2ccco2)C(=O)O1	-16%	0%	-6%	-1%	-1%
COc1ccc(OC)c(NC(=O)Nc2ccc3c(c2)CCC3)c1	nt	2%	1%	27µM*	nt
Cc1cccc(NC(=O)CSc2ccc(-c3ccc4c(c3)OCO4)nn2)c1C	25%	0%	-1%	2%	-4%
O=c1c2sc(-c3ccccc3)cc2nc2n1CCC2	2.2µM*	0.56µM*	0.45µM*	1.3µM*	?
N#Cc1c(N)nc2c(c1N)CC(COc1ccccc1)O2 (centres undefined)	nt	2.8µM*	4.5µM*	17µM*	-3%
Cc1ccc(NC(=S)N/C(=N/S(=O)(=O)c2ccccc2)c2ccccc2)cc1	-1%	9%	2%	11µM*	-3%
Cc1cc(NC(=O)CSc2nc3c(cc2C#N)CCCC3)no1	4µM*	2.5µM*	1.6µM*	?	0%
Cc1cc(C(=O)O)ccc1-n1c(C)cc(/C=C2\SC(=O)NC2=O)c1C	nt	0%	13%	-18%	nt
Cc1onc(-c2ccccc2Cl)c1C(=O)Nc1nc2ccc(S(C)(=O)=O)cc2s1	1%	-1%	0%	12µM*	0%
O=C(Nc1cccnc1)C1OCCc2ccccc21 (centres undefined)	2%	12%	1%	6%	-1%
CC(=O)c1cccc(NC(=O)c2cc3ccccn3n2)c1	24%	1.8µM*	4µM*	3.4µM*	-12%
Cc1ccc(-c2cc(=O)c3cc(C)ccc3[nH]2)cc1	2.2µM*	?	?	0.67µM*	-8%[39.9 µM]
Cc1csc(NC(=O)CSc2nnc(-c3ccncc3)o2)n1	3.2µM*	25%	?	-2%	-1%
CCCCn1c(/N=C/c2ccc(N(C)C)cc2)nc2ccccc21	-20%	0%	-2%	1.9µM*	0%
Cc1ccc2c(=O)c(C(=O)c3cccc(Cl)c3)cn(CC(=O)NC3CCCCC3)c2n1	nt	nt	nt	-5%	nt
CSc1ccc(C2c3[nH]c4ccccc4c3CCN2C(=O)c2cc(C)n(C)n2)cc1 (centres undefined)	?	9%	?	17µM*	1%
COc1ccc2c(c1OC)C(=O)N(c1ccc(F)cc1)C2	nt	2µM*	1.3µM*	8.5µM*	nt
CC1=C/C(=C(\c2cc(C)c(O)c(Br)c2)c2ccccc2S(=O)(=O)O)C=C(Br)C1=O	nt	-9%	-13%	9.5µM*	nt
COc1ccc(/C=N/Nc2cc(N3CCOCC3)ncn2)c(OC)c1	nt	2%	3%	-9%	nt
CCC(C)NC(=O)CCCc1nnc2n(CC(C)C)c(=O)c3sccc3n12 (centres undefined)	nt	nt	nt	-5%	nt
N=C1CCC[C@@H]1C(=S)SCCC(N)=O	-5%[9.22 µM]	nt	nt	nt	-4%[7.66 µM]
SMILES	SMN2 splice up	NPC1 prom act	Rab9 prom act	FLuc counter	Luc counter
O=C(CSc1nnc(CNC(=O)c2cccc(F)c2)n1-c1ccccc1)Nc1ccccc1F	?	nt	nt	-1%	nt
Cc1cc(-c2ccc(C)c(S(=O)(=O)N(C)c3ccc(C)c(C)c3)c2)on1	nt	nt	nt	-1%	nt
CCOC(=O)N/N=C\c1ccc(OC/C=C/c2ccccc2)c(OC)c1	nt	3%	8%	12µM*	nt
O=C(CCN1C(=O)/C(=C/c2ccc3c(c2)OCO3)SC1=S)Nc1ccc(C(=O)O)cc1	nt	0%	2%[1.84 µM]	9.5µM*	nt
O=C(Nc1ccc(Cn2cccn2)cc1)c1ccc(COc2cccc(Br)c2)cc1	13µM*	0.56µM*	0.5µM*	15µM*	1%
CC(=O)Nc1scc(C)c1-c1nc2ccccc2s1	nt	-2%	-2%	4%	nt
Cc1ccc(C)c(OC(=O)CSc2nnc(-c3ccc4c(c3)OCO4)o2)c1	nt	nt	nt	-1%	nt
